Inconclusive results are not listed. Activity calls are given as the source filed them. Unless noted, calls follow the shape of the dose curve; as a rule, active = well fitted curve in the direction sought with a large enough effect; inconclusive = small, poorly fitted or top-dose-only effect, or another doubt; inactive = no such curve, though single readings can be large; an effect the other way counts as inactive or inconclusive.
Tests used:
[1] = molecular target: ATP-dependent 6-phosphofructokinase (Trypanosoma brucei brucei) (UniProt O15648); experiment: qHTS Assay to Find Inhibitors of T. brucei phosphofructokinase: hit validation (AID 492961);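 also: luminescence reports ADP formed as PFK phosphorylates fructose-6-phosphate with ATP; series mostly up to about 51 µM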
Method in brief: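 Inhibition of parasite PFK is measured as reduced ADP formation, quantified via luciferase after ATP depletion. Assay used 0.1 mM ATP, 0.5 mM F6P, 1.25 nM enzyme, 45 min incubation.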

[2] = molecular target: Thioredoxin reductase 1, cytoplasmic (Rattus norvegicus) (UniProt O89049); experiment: qHTS Assay for Substrates of Mammalian Selenoprotein Thioredoxin Reductase 1 (TrxR1) (AID 488772);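 also: series mostly up to about 57 µM; a drop in NADPH fluorescence below the no-compound background marks a TrxR1 substrate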
Method in brief: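 In this dual-purpose format, potential substrates are identified from the first fluorescence read after selenite addition, not from the 8-minute delta. Rat enzyme is preincubated with NADPH and then with compound at ~22 deg C.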

[3] = molecular target: Thioredoxin reductase 1, cytoplasmic (Rattus norvegicus) (UniProt O89049); experiment: qHTS Assay for Inhibitors of Mammalian Selenoprotein Thioredoxin Reductase 1 (TrxR1) (AID 488773);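 also: drop in NADPH fluorescence over an 8 min run after selenite addition; series mostly up to about 57 µM; nearly all actives have a fitted effect of over 40% in size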
Method in brief: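 Inhibition is scored from the loss of NADPH fluorescence between first and last reads of an 8-min kinetic run. Selenite (400 uM) was the substrate, added after 15 min compound preincubation at room temperature.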

[4] = molecular target: Flap endonuclease 1 (Homo sapiens) (UniProt P39748); experiment: qHTS Validation Assay for the Inhibitors of Human Flap endonuclease 1 (FEN1) (AID 488816)
Method in brief: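 Enzyme reagent 10 nM; cpds pinned; 15 min RT preinc.; substrate 50 nM final; reads t=0 and 15 min; no-enzyme buffer wells as neg. control; normalized data, 4-parameter Hill fit.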

[5] = molecular target: Chromobox protein homolog 1 (Homo sapiens) (UniProt P83916); experiment: qHTS Validation Assay for Inhibitors of HP1-beta Chromodomain Interactions with Methylated Histone Tails (AID 488953);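 also: loss of AlphaScreen luminescence from HP1-beta binding biotinylated H3K9me3 peptide; series mostly up to about 110 µM; nearly all actives have a fitted effect of over 50% in size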
Method in brief: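 Compounds pinned into a preassembled complex of HP1-beta and trimethyl-K9 histone H3(1-18) biotin peptide (50 nM each; PBS pH 7.4, 0.01% Tween-20). After 30 min, bead-based AlphaScreen detection followed.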

[6] = molecular target: Methanococcus maripaludis chaperonin (MmCpn) (UniProt Q6LX38); experiment: High-Throughput Screening for Modulators of Cytosolic Chaperonin Activity: MmCpn Primary Screen (AID 488978);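 also: 50 nM MmCpn enzyme hydrolysing 30 µM ATP at 37 °C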
Method in brief: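 MmCpn (50 nM final) was preincubated with compound 5 min at RT, then 30 uM ATP (final) was added and the reaction ran 10 min at 37C. ADP produced was detected by Transcreener HTRF (ex 320 nm; em 590/665 nm).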

[7] = molecular target: D(1A) dopamine receptor (Homo sapiens) (UniProt P21728); experiment: HTS Assay for Allosteric Agonists of the Human D1 Dopamine Receptor: Primary Screen for Agonists (AID 488981)
Method in brief: (§1)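 Tetracycline-induced HEK293 Trex D1 cells with forced coupling to calcium, loaded with no-wash calcium dye; kinetic fluorescence read 180 s after compound addition for agonism, then a further 180 s after an EC20 dopamine challenge for potentiation.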

[8] = molecular target: D(1A) dopamine receptor (Homo sapiens) (UniProt P21728); experiment: HTS Assay for Allosteric Agonists of the Human D1 Dopamine Receptor: Primary Screen for Potentiators (AID 488982)
Method in brief: as §1

[9] = molecular target: D(1A) dopamine receptor (Homo sapiens) (UniProt P21728); experiment: HTS Assay for Allosteric Agonists of the Human D1 Dopamine Receptor: Primary Screen for Antagonists (AID 488983);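 also: calcium flux response to an EC80 dopamine challenge measured with no-wash dye; nearly all actives have a fitted effect of over 65% in size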
Method in brief: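 In this primary screen, compounds are applied to calcium-dye-loaded HEK293 T-REx cells with force-coupled D1 expression induced overnight at 30 C. An EC80 of dopamine follows the 180 s compound phase, and calcium is monitored for a further 180 s.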

[10] = Validation screen for small molecules that induce genotoxicity in human embryonic kidney (HEK293T) cells expressing luciferase-tagged ELG1 (AID 493106)
Method in brief: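 In this validation screen, increased ELG1-luciferase signal flags compounds causing genetic stress. HEK293T reporter cells are treated 16 hr (37 °C, 5% CO2), developed with ONE-Glo for 30 min at room temperature, and imaged on a CCD-based reader.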

[11] = molecular target: ATPase family AAA domain-containing protein 5 (Homo sapiens) (UniProt Q96QE3); experiment: Validation screen for small molecules that inhibit ELG1-dependent DNA repair in human embryonic kidney (HEK293T) cells expressing luciferase-tagged ELG1 (AID 493107);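 also: cells co-treated with the DNA-damaging agent 5-fluorouridine alongside compound; series mostly up to about 46 µM; inhibitors lower the ELG1-luciferase luminescence signal; nearly all actives have a fitted effect of over 70% in size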
Method in brief: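 Compounds reducing 5-fluorouridine-driven ELG1-luciferase signal in HEK293T cells were scored; exposure lasted 16 hr at 37 °C with luminescence detected via ONE-Glo.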

[12] = Nrf2 qHTS screen for inhibitors: Validation (AID 493153; active = well fitted inhibition curve with a large enough effect in the main read-out, with a control signal flat, not every such curve was filed as active); details: viability change: measured here: cytotoxicity max response
Method in brief: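 In this counterscreened reporter format, each well gives two signals: CellTiter-Fluor fluorescence for cytotoxicity and ARE-luciferase luminescence for Nrf2 function. A549 ARE_Fluc cells in 5% FBS OPTI-MEM were exposed to compound titrations for 18-24 h.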

[13] = qHTS for Inhibitors of Cell Surface uPA Generation: Validation Assay (AID 493164);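 also: RAW 264.7 macrophage cells exposed to compound for 18 h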
Method in brief: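 Compounds are titrated over seven points (2.45 nM–38.3 uM final) onto pre-plated RAW 264.7 cells and incubated for 18 h. Retained intracellular ATP, measured with ATP-Lite, indicates blocked lethal factor entry.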

[14] = molecular target: Peptidyl-prolyl cis-trans isomerase NIMA-interacting 1 (Homo sapiens) (UniProt Q13526); experiment: qHTS Validation Assay to Find Inhibitors of Pin1 (AID 504536; active = well fitted inhibition curve with a large enough effect in the polarisation, with a control signal flat, not every such curve was filed as active; the % refers to the polarisation)
Method in brief: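 Fluorescence polarization competition: compounds (titration) displace HiFluor-488-labeled Pin1-1b peptide from Pin1 (0.3 uM final) in pH 7.5 HEPES buffer with DTT, 10 min at room temperature; %Activity normalized to no-enzyme wells, curves fitted.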

[15] = molecular target: M-phase phosphoprotein 8 (Homo sapiens) (UniProt Q99549); experiment: qHTS Validation Assay for Inhibitors for MPP8 Chromodomain Interactions with Methylated Histone Tails (AID 488949);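 also: AlphaScreen signal from MPP8 chromodomain bound to biotinylated H3K9me3 peptide; top concentration of the series differs between compounds; nearly all actives have a fitted effect of over 55% in size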
Method in brief: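 MPP8 (50 nM) was preincubated with biotinylated H3(1-18)K9me3 peptide (50 nM) in PBS pH 7.4, 0.01% Tween-20 for 30 min at room temperature, then with compounds for 30 min; binding was detected by AlphaScreen.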

[16] = Quantitative high throughput screen for delayed death inhibitors of the malarial parasite plastid, 48 hour incubation (AID 488752); also: nearly all actives have a fitted effect of over 65% in size
Method in brief: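 Cultures: infected erythrocytes at final 2% hematocrit and 0.1% parasitemia in Albumax-supplemented RPMI. Parasites express integrated firefly luciferase. Incubation with compound lasts 48 h before luminescent detection of remaining reporter activity.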

[17] = molecular target: Transient receptor potential cation channel subfamily V member 1 (Homo sapiens) (UniProt Q8NER1); experiment: HTS Assay for Compounds that Act as Enhancers of the Vanilloid Receptor 1 (AID 488979)
Method in brief: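 TRPV1 cells loaded with Fluo-8 calcium dye; compound added and Ca2+ signal (ex 480/em 520 nm) followed 3 min, then capsaicin at EC20 added and read 2 more min to detect enhancement.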

[18] = molecular target: Thyrotropin receptor (Homo sapiens) (UniProt P16473); experiment: qHTS Assay for Antagonists of the Thyroid Stimulating Hormone Receptor (AID 488980); also: series mostly up to about 58 µM
Method in brief: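 HEK293 cells transfected with human TSHR, suspended in HEPES-buffered HBSS with 70 uM RO 20-1724, were treated with compounds plus TSH at EC80 (4 nM final). cAMP was measured by competitive HTRF (cryptate anti-cAMP antibody, cAMP-d2 acceptor).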

[19] = molecular target: Galactokinase (Homo sapiens) (UniProt P51570); experiment: qHTS Validation Assay for Inhibitors of Human Galactokinase (GALK) (AID 493189)
Method in brief: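 GALK (5 nM) with 35 uM ATP and 100 uM galactose in HEPES pH8.0, MgCl2, NaCl, DTT, BSA; 1 h at room temperature. Residual ATP read by Kinase-Glo Plus luminescence after 10 min.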

[20] = Validation screen for small molecules that induce DNA re-replication in SW480 colon adenocarcinoma cells (AID 504364)
Method in brief: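 Hoechst-stained SW480 nuclei, imaged at 405 nm excitation after 48 hr compound exposure, were counted for elevated DNA content as the re-replication signal.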

Measured: viability change

Sequence of M-phase phosphoprotein 8 (Homo sapiens) (Q99549 whole entry, looked up): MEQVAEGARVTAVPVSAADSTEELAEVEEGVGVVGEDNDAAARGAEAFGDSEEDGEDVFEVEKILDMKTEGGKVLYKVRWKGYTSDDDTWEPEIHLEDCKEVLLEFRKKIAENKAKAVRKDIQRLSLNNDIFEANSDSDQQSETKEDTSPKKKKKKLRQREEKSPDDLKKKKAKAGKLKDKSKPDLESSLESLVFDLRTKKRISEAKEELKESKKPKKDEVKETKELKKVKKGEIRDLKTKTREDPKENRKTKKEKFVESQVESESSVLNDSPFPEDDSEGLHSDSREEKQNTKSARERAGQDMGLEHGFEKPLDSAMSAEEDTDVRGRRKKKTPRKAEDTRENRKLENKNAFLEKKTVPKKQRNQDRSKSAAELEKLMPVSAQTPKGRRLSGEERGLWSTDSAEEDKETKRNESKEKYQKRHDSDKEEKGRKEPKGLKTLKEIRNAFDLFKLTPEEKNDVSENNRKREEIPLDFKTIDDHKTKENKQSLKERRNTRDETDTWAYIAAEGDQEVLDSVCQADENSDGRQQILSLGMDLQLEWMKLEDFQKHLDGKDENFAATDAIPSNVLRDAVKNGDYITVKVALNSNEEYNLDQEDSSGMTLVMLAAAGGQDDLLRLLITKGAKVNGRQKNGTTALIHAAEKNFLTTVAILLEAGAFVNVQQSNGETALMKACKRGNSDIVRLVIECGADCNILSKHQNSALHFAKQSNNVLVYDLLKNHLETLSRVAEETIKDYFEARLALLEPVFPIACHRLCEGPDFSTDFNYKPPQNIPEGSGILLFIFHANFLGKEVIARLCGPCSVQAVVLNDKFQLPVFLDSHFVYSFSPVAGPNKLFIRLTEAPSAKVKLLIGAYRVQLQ
Sequence of Methanococcus maripaludis chaperonin (MmCpn) (Q6LX38 1-543): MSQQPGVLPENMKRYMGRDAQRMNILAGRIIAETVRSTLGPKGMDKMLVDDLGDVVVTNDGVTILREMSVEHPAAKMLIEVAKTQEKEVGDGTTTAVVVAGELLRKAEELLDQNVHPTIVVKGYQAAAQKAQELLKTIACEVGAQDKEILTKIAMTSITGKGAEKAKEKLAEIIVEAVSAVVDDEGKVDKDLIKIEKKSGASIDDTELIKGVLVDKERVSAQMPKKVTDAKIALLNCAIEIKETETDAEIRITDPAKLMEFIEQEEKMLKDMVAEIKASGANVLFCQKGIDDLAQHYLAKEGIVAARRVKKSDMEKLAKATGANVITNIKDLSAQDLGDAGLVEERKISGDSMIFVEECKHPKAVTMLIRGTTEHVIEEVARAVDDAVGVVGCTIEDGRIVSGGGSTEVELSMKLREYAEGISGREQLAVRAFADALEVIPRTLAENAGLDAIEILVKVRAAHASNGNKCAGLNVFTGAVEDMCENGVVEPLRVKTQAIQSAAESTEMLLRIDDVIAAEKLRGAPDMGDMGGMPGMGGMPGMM
Sequence of ATP-dependent 6-phosphofructokinase (Trypanosoma brucei brucei) (O15648 whole entry, looked up): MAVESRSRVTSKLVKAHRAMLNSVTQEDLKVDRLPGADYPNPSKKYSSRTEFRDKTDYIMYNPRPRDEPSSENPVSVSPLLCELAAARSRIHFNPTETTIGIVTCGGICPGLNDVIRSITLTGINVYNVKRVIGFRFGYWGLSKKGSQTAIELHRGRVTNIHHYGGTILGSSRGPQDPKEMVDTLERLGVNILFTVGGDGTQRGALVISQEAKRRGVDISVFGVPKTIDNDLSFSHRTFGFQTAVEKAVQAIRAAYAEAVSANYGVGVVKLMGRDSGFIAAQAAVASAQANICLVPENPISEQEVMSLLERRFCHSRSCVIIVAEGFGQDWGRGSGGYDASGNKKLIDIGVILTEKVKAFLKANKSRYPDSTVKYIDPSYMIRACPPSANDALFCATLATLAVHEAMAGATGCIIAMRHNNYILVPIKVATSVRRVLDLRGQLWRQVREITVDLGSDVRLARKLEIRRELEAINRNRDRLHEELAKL
Sequence of D(1A) dopamine receptor (Homo sapiens) (P21728 whole entry, looked up): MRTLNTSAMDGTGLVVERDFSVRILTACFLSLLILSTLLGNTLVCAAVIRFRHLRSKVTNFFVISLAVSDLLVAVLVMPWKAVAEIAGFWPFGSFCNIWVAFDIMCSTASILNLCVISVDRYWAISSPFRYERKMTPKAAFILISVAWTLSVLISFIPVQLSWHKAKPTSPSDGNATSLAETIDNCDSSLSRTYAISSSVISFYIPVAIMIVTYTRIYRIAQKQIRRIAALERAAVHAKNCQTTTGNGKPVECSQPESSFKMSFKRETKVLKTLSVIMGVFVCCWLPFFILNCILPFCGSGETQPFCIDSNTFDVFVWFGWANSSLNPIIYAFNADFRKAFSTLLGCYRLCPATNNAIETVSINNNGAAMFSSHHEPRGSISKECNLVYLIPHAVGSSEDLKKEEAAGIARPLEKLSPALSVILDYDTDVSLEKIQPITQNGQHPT
Sequence of Peptidyl-prolyl cis-trans isomerase NIMA-interacting 1 (Homo sapiens) (Q13526 whole entry, looked up): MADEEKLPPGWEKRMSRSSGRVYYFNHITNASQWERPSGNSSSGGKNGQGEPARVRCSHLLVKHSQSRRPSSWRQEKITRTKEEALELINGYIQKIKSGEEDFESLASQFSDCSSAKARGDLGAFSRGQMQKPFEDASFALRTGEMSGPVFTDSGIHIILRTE
Sequence of Thioredoxin reductase 1, cytoplasmic (Rattus norvegicus) (O89049 whole entry, looked up): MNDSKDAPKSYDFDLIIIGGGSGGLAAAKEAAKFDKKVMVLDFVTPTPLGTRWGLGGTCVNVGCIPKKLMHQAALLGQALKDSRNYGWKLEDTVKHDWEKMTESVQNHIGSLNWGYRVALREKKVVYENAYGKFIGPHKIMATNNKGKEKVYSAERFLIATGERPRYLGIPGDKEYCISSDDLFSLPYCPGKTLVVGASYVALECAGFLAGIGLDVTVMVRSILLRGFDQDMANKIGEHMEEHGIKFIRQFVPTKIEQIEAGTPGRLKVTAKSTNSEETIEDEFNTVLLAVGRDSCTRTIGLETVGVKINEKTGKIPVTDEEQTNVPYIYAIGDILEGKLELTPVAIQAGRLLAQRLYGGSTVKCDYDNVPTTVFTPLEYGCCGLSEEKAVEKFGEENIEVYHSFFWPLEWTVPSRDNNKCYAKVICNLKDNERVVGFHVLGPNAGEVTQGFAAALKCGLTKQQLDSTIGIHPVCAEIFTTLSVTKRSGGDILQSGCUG
Sequence of ATPase family AAA domain-containing protein 5 (Homo sapiens) (Q96QE3 whole entry, looked up, the tested form may be a part): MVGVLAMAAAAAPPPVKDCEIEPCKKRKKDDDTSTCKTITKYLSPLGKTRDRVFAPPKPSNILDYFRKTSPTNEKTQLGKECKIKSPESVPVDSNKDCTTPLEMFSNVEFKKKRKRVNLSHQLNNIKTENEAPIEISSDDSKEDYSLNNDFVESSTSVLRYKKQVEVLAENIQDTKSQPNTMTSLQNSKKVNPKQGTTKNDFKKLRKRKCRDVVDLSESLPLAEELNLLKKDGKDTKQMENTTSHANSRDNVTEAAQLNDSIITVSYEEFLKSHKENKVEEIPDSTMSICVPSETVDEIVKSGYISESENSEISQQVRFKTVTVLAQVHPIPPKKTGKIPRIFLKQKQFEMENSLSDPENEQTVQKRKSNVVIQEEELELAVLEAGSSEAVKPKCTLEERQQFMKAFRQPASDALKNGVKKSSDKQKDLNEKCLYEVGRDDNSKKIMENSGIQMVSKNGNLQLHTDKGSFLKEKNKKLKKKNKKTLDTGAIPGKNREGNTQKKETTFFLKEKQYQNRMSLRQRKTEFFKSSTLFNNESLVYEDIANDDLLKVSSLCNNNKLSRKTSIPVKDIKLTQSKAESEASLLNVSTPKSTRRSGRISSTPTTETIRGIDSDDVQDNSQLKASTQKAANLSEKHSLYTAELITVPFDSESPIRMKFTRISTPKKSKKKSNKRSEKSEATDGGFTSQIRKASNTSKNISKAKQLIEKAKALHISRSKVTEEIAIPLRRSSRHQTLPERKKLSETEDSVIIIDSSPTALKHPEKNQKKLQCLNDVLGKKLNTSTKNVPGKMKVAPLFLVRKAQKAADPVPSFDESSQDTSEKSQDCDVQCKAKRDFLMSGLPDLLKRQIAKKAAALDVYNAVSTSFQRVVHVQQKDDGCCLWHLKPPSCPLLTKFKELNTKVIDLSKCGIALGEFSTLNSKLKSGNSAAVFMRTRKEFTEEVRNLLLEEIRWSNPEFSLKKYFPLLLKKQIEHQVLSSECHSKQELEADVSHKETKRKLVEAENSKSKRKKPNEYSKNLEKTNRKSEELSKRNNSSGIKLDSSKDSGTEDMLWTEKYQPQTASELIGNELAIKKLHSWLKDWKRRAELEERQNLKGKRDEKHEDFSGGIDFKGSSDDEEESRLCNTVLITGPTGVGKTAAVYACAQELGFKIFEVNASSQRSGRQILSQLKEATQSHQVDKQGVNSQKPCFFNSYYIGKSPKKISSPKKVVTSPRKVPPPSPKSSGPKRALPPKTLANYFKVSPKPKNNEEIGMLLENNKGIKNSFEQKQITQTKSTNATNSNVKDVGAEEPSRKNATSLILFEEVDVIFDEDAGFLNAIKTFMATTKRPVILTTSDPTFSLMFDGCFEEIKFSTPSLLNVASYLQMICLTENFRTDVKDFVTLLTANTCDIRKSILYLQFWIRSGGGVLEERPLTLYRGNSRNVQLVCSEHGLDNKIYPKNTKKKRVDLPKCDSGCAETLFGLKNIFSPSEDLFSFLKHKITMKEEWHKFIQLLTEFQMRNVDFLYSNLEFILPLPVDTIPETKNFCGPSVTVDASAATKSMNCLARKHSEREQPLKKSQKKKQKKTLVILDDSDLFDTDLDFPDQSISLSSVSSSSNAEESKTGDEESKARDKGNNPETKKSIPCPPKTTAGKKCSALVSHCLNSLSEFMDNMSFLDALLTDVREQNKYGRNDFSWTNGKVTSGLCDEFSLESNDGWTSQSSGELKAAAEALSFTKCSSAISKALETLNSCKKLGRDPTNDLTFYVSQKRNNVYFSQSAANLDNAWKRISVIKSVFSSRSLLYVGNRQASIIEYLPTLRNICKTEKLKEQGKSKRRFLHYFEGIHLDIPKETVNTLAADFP
Sequence of Chromobox protein homolog 1 (Homo sapiens) (P83916 whole entry, looked up): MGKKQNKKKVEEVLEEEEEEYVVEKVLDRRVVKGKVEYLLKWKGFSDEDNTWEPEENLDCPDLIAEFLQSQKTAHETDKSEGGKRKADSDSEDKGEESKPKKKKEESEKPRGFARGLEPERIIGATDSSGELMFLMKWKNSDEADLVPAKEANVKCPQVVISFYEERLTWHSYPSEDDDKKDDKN

CCCCCCCCCCCC(CC1OC(=O)C1CCCCCC)OC(=O)C(CC(C)C)NC=O (centres undefined)
inactive: [1]

OCC(O)C(O)C(O)CO (centres undefined)
inactive: [1]

COc1ccc2cc([S+]([O-])Cc3ncc(C)c(OC)c3C)nc2c1
-3.22%: [12]
inactive: [2] | [3] | [4] | [5] | [6] | [7] | [8] | [9] | [10] | [11] | [12] | [13] | [14]

COc1ccc([C@@H]2CNC(=O)C2)cc1OC1CCCC1
inactive: [1]

O=c1[nH]c(=O)n([C@H]2C[C@@H](O)[C@@H](CO)O2)cc1C=CBr
1.21%: [12]
inactive: [2] | [3] | [4] | [15] | [5] | [6] | [7] | [8] | [9] | [10] | [11] | [12] | [13] | [14]

CN[C@H](CC(C)C)C(=O)N[C@H]1C(=O)N[C@@H](CC(N)=O)C(=O)N[C@@H]2C(=O)N[C@H]3C(=O)N[C@H](C(=O)N[C@H](C(=O)O)c4cc(O)cc(O)c4-c4cc3ccc4O)[C@H](O)c3ccc(c(Cl)c3)Oc3cc2cc(c3O[C@@H]2O[C@H](CO)[C@@H](O)[C@H](O)[C@@H]2O[C@H]2C[C@](C)(N)[C@H](O)[C@H](C)O2)Oc2ccc(cc2Cl)[C@H]1O
-4.03%: [12]
inactive: [2] | [3] | [15] | [6] | [7] | [8] | [9] | [10] | [11] | [12] | [13] | [14]

Nc1nc2c(c(=O)[nH]1)N(C=O)[C@H](CNc1ccc(C(=O)N[C@@H](CCC(=O)O)C(=O)O)cc1)CN2
inactive: [1]

COc1ccc2c(c1OC)C(=O)OC2[C@H]1c2c(cc3c(c2OC)OCO3)CCN1C (some centres undefined)
inactive: [1]

N=c1ccn2c(n1)O[C@H]1[C@@H](O)[C@@H](CO)O[C@H]12
inactive: [16] | [15] | [17] | [18] | [19] | [20]

CCC(C(=O)O)C1CCC(C)C(C(C)C(O)C(C)C(=O)C(CC)C2OC3(C=CC(O)[C@@]4(CC[C@](C)(C5CC[C@@](O)(CC)C(C)O5)O4)O3)C(C)CC2C)O1 (some centres undefined)
inactive: [1]

— PubChem BioAssay (NCATS)
